Cycloheximide cs: counter-screen for Shiga toxin inhibitors: cycloheximide protein synthesis inhibition. max response, %. cell reporter, cycloheximide protein synthesis inhibition counterscreen. hit rate 12% among 300,000; in the data active = max response mostly above about 13%, no sharp cut-off; inactive = mostly below about 14%; note: read at 38.3 µM for the half of the compounds with a filed dose; 0% is about no effect
LmPK inhibitor: inhibitors of Leishmania mexicana pyruvate kinase; purified LmPK, Kinase-Glo ATP luminescence, 1 h; AID 1721; Potency, µM (titrated, usually from 57.5 µM), for inactives: at the highest dose activity change, negative = inhibition, most hits filed as inhibitors; hit rate 0.37% among 290,000; Q27686; active = well fitted curve in the direction sought with a large enough effect; inconclusive = small, poorly fitted or top-dose-only effect, or another doubt; inactive = no such curve, though single readings can be large; an effect the other way counts as inactive or inconclusive; note: potency is the fitted concentration of half-maximal effect; % is set by controls: 0 for no effect and ±100 for the full control effect
Target sequence (Q27686 whole entry, looked up): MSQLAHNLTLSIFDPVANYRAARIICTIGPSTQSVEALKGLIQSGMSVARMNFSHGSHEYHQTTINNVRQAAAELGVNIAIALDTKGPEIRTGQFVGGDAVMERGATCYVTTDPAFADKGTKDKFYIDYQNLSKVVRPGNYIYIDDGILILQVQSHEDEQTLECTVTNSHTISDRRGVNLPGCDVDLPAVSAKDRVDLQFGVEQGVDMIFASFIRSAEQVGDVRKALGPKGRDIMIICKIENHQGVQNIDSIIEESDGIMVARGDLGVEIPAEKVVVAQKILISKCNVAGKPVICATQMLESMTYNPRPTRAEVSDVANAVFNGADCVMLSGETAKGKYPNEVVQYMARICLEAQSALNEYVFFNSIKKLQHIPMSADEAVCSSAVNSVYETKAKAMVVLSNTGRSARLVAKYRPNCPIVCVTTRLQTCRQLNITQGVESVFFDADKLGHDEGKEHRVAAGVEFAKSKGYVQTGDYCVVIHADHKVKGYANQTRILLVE
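0.1 nM LmPK, 0.5 mM PEP, 0.1 mM ADP; 50 mM imidazole pH 7.2, 7 mM MgCl2, 50 mM KCl; 1 h RT. Kinase-Glo luminescence readout, normalized to no-enzyme (full inhibition) and uninhibited wells.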
Tb PYK inh: T. brucei pyruvate kinase inhibition. Q57TT1. TbPYK enzyme, Kinase-Glo Plus ATP luminescence, 45 min. Potency, µM (highest dose often 76.8 µM), for inactives: at the top dose activity, negative = inhibition, hits mostly inhibitors. hit rate 0.12% among 410,000. AID 624173; active = well fitted curve in the direction sought with a large enough effect; inconclusive = small, poorly fitted or top-dose-only effect, or another doubt; inactive = no such curve, though single readings can be large; an effect the other way counts as inactive or inconclusive; note: potency is the fitted concentration of half-maximal effect; % is set by controls: 0 for no effect and ±100 for the full control effect; nearly all actives have a fitted effect of over 50% in size
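In this concentration-response screen, enzyme-free wells defined baseline while DMSO plates tracked drift. Each reaction combined TbPYK, substrate, compound and 130 uM ADP for 45 min at room temperature. Kinase-Glo Plus luminescence gave the signal.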
NS1 inh: inhibitors of influenza NS1 protein function | Potency, µM (doses to about 46.1 µM), without a hit: at the top dose activity, positive = more growth | hit rate 0.4% among 270,000; note: potency is the fitted concentration of half-maximal effect; actives are rising curves; nearly all actives have a fitted effect of over 50% in size
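Recovery from NS1-induced slow growth read by OD600 in budding yeast switched to galactose assay medium (pH 6.0, -URA) at 1:100 dilution. Compound 23 nl per well; the matching strain lacking NS1 serves as control.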
SARS PLP yeast: inhibitors of SARS-CoV papain-like protease in yeast; Potency, µM (titrated, usually from 32.9 µM), inactives show at the top dose activity, positive = growth rescue, most hits filed as activators; S. cerevisiae expressing SARS-CoV PLpro, growth rescue; hit rate 0.19% among 330,000; AID 485353; note: potency is the fitted concentration of half-maximal effect; 0% is about no effect; nearly all actives have a fitted effect of over 55% in size
Shiga toxin inh: Shiga toxin inhibition; Vero cells, Shiga toxin protein synthesis inhibition reporter; inhibition, % at 38.7 µM; hit rate 9.2% among 290,000; AID 2315; in the data active = inhibition mostly above about 28%, no sharp cut-off; inactive = mostly below about 43%; note: 0% is about no effect
An asterisk follows results filed as active; ? = inconclusive; . = no result shown; ! = a repeat was not active; [ ] = remark or other dose. The sample as a whole holds a higher share of hits than the screen did. Unless noted, calls come from the whole dose curve.

SMILES	Cycloheximide cs	LmPK inhibitor	Tb PYK inh	NS1 inh	SARS PLP yeast	Shiga toxin inh
Cc1ccc2nc(NC(=O)c3ccc(Cl)s3)sc2c1	25*	-1%	-16%	-5%	6%	51*
O=C(Nc1ccc(Cl)cc1)N1CCN(c2ncccn2)CC1	20*	-2%	1%	-1%	-1%	46
CCc1ccc2nc3n[nH]c(N)c3cc2c1	45*	-15%	-4%	2%	1%	75*
S=c1nc(NCc2ccc3c(c2)OCO3)c2ccccc2[nH]1	13	-13%	5%	3%	-2%	1
CCOC(=O)c1ccc(N2C(=O)c3n[nH]c(C)c3C2c2ccc(OCC)cc2)cc1 (centres undefined)	.	.	0%	.	.	.
CCOC(=O)c1ccc(NC(=O)N2CCc3ccccc32)cc1	29*	?	-12%	-5%	-3%	58*
COc1ccc(-c2noc(CC(=O)N(C)c3cc(Cl)c(OC)cc3OC)n2)cc1	.	.	-8%	.	.	.
CC(CN1CCOCC1)OC(=O)c1ccccc1Br (centres undefined)	25*	4%	-8%	0%	3%	46
Cc1ccc(C)c(NC(=S)N(Cc2ccc(Cl)cc2)Cc2ccc(C(=O)O)cc2)c1	-1	9%	-8%	.	-5%	-14
CCOC(=O)CSc1nc(C)c2cc(C)c(C)cc2n1	25	5%	-1%	-3%	-2%	14
O=C(NCCSCc1ccco1)Nc1ccc(Cl)cc1	29*	1%	-2%	-32%	.	101*
CCc1cccc(N2C(=O)CSC23C(=O)N(Cc2ccccc2F)c2ccccc23)c1 (centres undefined)	.	.	-1%	.	.	.
Cc1ccc(-c2nc(CS(=O)CC(=O)N3CCN(c4ccc(F)cc4)CC3)c(C)o2)cc1 (centres undefined)	-3	-1%	-1%	17%	8%	-2
CCOC(=O)Cc1ccc(NC(=O)c2ccc([N+](=O)[O-])cc2)cc1	-1	2%	4%	-5%	-1%	20
O=C(Oc1ccc(NC2=C(Cl)C(=O)c3ccccc3C2=O)cc1)c1ccc([N+](=O)[O-])cc1	18*	-5%	-8%	6%	-2%	-3
CC(C)(C)C1CCC(=O)N(CCSc2ccccc2)CC1 (centres undefined)	32*	0%	-3%	-17%	-12%	62*
CC(=O)Nc1c(O)nc(SCC(=O)Nc2cccc(C)c2)[nH]c1=O	-7	-1%	0%	4%	0%	-12
COc1ccc(Oc2cc(F)nc(N)n2)cc1	-1	-2%	-6%	13%	1%	1
O=C(COc1ccccc1)NCCSCc1ccco1	12	1%	-1%	3%	-15%	13
CCOC(=O)c1cccc(NC(=O)N2CCC(CN3CCCCCC3)CC2)c1	.	.	3%	.	.	.
O=C(NNc1c(F)c(F)cc(F)c1F)c1cc2ccccc2oc1=O	50*	-3%	4%	.	-4%	112*
COc1cccc(NC(=O)C(CCSC)NC(=O)C2CCC(C)CC2)c1 (centres undefined)	.	.	-1%	.	.	.
O=c1[nH]c(COc2ccc(Cl)cc2Cl)nc2ccccc12	38*	3%	3%	1%	-2%	41*
CCC(=O)Nc1ccccc1C(=O)OC(c1ccccc1)c1ccccc1	1	4%	8%	-4%	5%	3
O=C(CC(Nc1ccc(Cl)cc1)C(=O)O)c1ccccc1 (centres undefined)	54*	?	-19%	-5%	2%	42*
SMILES	Cycloheximide cs	LmPK inhibitor	Tb PYK inh	NS1 inh	SARS PLP yeast	Shiga toxin inh
O=C(O)C1(O)C[C@@H](O)C(O)[C@H](O)C1 (some centres undefined)	.	.	-13%	.	.	.
CCCCc1oc2ccc(NS(C)(=O)=O)cc2c1C(=O)c1ccc(OCCCN(CCCC)CCCC)cc1	.	.	-8%	.	.	.
COc1ccccc1C(=O)OCC(=O)Nc1ccc(Cl)cn1	27*	-1%	2%	.	-3%	15
Cc1c(NC(=O)c2ccc(-c3cccc([N+](=O)[O-])c3)o2)cccc1-c1nc2cc(Cl)ccc2o1	.	.	-4%	.	.	.
CCNC(=O)C1(C)CCN(C(=O)c2cccc(C(F)(F)F)c2)C1 (centres undefined)	.	.	-1%	.	.	.
CCOC(=O)COn1c(=O)c(-c2cc3ccccc3o2)[n+]([O-])c2ccccc21	72*	-3%	-2%	-46%	-6%	172*
COC(=O)c1ccc(NC(=O)CC2C(=O)N(c3cccc(F)c3)C(=O)N2CC(C)C)cc1 (centres undefined)	.	.	-5%	.	.	.
Cc1nn(-c2ccccc2)c2[nH]c(=O)c(CNc3ccc4c(c3)OCCO4)cc12	42*	4%	3%	-6%	4%	113*
Cc1[nH]c2ccccc2c1/C=N/Nc1nc2ccccc2[nH]1	43*	-2%	-5%	-5%	-10%	112*
COC(=O)c1ccc(-c2noc(CN(C)CC3CCCCO3)n2)cc1 (centres undefined)	43*	-3%	1%	-4%	-2%	54
COc1ccc(C(=O)COc2cccc(NC(=O)c3ccco3)c2)cc1	12*	-4%	2%	-13%[9.22 µM]	-38%	10
COc1ccc2nc(NC(=O)c3ccoc3C)sc2c1	48*	5µM*	?	-8%	-13%	38*
Nc1c(-c2n[nH]c(=S)n2-c2ccc(Cl)cc2Cl)cnn1-c1ccccc1	1	-4%	-14%	0%	-4%	-18
CSc1nnc(-c2sc(-c3ccccc3)nc2C)n1C	12*	-5%	-9%	-15%	-1%	55
Cc1ccc(CCNC(=O)C2CCCN(C(=O)c3cc4sccc4n3C)C2)cc1 (centres undefined)	-4	1%	8.9µM*	-8%	3%	-14
CCC(=O)NC(c1ccccc1)c1nc2ccccc2[nH]1 (centres undefined)	44*	-6%	-4%	-2%	5%	68*
COc1ccc(-c2nn(-c3ccccc3)cc2/C=N/Nc2ccccn2)cc1	-3	-1%	.	3%	0%	-12
CC(Sc1ccc([N+](=O)[O-])cn1)C(=O)Nc1nccs1 (centres undefined)	-11	-3%	-27%	-8%	4%	-2
Cc1ccc(Nc2nnc(-c3ccccc3N)o2)cc1C	26*	2%	-2%	-29%	0%	41*
CCOc1ccccc1Nc1nnc(SCC(=O)NC2CCS(=O)(=O)C2)s1 (centres undefined)	.	.	0%	.	1%	.
O=C(/C=C/c1cn(-c2ccccc2)nc1-c1cccnc1)N1CCCC1	-2	4%	3%	.	-1%	-5
COc1ccccc1CC(=O)Nc1ccc(-c2noc(COc3ccc(Br)cc3)n2)cc1	3	6%	-6%	5%	-8%	-14
O=C(OCC(=O)N1c2ccccc2Sc2ccccc21)C1CC(=O)N(Cc2ccco2)C1 (centres undefined)	-4	5%	0%	-5%	-1%	10
COc1cc(CNCCCSc2nnnn2C)cc(Br)c1OC	.	.	-4%	.	2%	.
Cc1ccc(C(=O)N2CCC(C(=O)c3c(C)cc(C)cc3C)CC2)cc1	-1	6%	7%	-44%	-2%	-4
Brc1ccc(-c2csc(/N=C/N3CCOCC3)n2)cc1	36*	-5%	1%	-52%	-17%	49
